According to PubChem BioAssay AID1347165 (National Center for Advancing Translational Sciences (NCATS), 2019):
Out of some 220,000 compounds screened, about 5,700 (2.6%) were called active. Not shown: some 18% with an inconclusive outcome. Calls come from the whole dose curve; as a rule, active = well fitted inhibition curve with a large enough effect; inconclusive = small, poorly fitted or top-dose-only effect; inactive = no such curve, though single readings can be large or run the other way. This excerpt belongs to a sample that is enriched for actives.

molecular target: Lysine-specific demethylase 5B (Homo sapiens) (UniProt Q9UGL1); assay: Primary screen for KDM5B Histone Demethylases FDH-coupled qHTS; conditions: FDH-coupled NADH fluorescence (FDH is formaldehyde dehydrogenase); series mostly up to 57.7 µM; activity change, negative = inhibition: at the top concentration; note: nearly all actives have a fitted effect of over 70% in size; for activity change, negative = inhibition: 0% is about no effect
How it was run: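 Coupled FDH/NAD⁺ fluorescence readout. KDM5BΔAP 200 nM final; compound titration, 10 min RT preincubation; substrate mix 12.5 µM H3K4me3, 25 µM 2-OG, 50 µM Fe(II), 100 µM ascorbate, 0.25 mM NAD⁺, 0.25 U/mL FDH; ΔRFU over 30 min.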
Potency is the fitted concentration of half-maximal effect.

Chain of Lysine-specific demethylase 5B (Homo sapiens) (Q9UGL1 whole entry, looked up): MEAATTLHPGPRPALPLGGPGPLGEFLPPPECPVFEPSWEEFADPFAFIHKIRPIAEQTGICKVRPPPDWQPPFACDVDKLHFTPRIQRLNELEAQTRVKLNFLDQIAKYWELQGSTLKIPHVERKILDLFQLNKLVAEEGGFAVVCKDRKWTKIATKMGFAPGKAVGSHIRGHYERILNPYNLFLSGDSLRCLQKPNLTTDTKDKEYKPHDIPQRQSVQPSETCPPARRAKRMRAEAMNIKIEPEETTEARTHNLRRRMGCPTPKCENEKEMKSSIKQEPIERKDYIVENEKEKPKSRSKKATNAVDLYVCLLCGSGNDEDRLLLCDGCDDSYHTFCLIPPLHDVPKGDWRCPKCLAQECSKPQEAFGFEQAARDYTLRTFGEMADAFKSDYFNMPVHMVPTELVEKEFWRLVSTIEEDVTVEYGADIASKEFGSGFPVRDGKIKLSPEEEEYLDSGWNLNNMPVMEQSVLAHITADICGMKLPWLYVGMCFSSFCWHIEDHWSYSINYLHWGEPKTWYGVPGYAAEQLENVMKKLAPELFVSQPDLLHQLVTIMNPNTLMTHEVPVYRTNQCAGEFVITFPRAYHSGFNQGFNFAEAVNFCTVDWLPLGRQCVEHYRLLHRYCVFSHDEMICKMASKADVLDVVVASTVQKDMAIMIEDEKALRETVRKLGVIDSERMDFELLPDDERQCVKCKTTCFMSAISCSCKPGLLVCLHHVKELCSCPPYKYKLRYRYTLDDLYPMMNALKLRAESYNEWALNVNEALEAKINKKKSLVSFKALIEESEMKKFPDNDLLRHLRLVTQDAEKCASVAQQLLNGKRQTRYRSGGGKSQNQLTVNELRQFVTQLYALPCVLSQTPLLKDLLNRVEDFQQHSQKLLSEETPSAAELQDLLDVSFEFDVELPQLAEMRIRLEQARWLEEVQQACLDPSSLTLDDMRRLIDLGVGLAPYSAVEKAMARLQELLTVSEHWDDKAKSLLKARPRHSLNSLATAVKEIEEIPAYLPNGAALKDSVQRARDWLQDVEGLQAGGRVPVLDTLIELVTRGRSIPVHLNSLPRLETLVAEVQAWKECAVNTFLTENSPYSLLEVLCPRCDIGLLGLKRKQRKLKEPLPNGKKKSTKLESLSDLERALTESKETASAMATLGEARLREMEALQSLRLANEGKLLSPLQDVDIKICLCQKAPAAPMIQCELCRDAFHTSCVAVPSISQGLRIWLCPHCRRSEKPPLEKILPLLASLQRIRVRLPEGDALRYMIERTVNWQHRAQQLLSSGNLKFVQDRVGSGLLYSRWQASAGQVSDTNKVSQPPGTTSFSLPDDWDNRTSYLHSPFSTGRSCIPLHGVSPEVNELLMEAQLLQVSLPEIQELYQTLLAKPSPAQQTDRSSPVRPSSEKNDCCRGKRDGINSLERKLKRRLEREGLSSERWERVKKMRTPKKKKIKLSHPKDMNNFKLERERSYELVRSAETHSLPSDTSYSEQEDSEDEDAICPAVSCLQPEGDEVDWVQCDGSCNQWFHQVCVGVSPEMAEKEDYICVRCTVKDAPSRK

Activity change, negative = inhibition, inactive:
COc1ccc(-c2nc3ccc(C(=O)NCc4ccc(C)cc4)cc3nc2-c2ccc(OC)cc2)cc1 -187%, COc1ccc(-c2ocnc2C(=O)Nc2cccc(Cl)c2)cc1 10.2%, O=C(NC1(c2ccc(Cl)cc2)CCC1)c1cc(Cl)c[nH]1 4.6%, Cc1ccc(NC(=O)Cn2cccc2-c2nc(-c3ccc4c(c3)OCO4)no2)cc1Cl 3.09%, Cc1ccc(C2=NC3(CCN(C(=O)c4ccc(C#N)cc4)CC3)ON2)cc1 -5.83%, Cc1ccc(Cc2nn3c(SCC(=O)Nc4ccccc4C(F)(F)F)nnc3[nH]c2=O)cc1 0.896%, Oc1c(-c2ccccc2)nc2sc3c(c2c1-c1ccccc1)CCCC3 -25.6%, CCOc1ccc(CC(=O)N2C[C@@H](N)C[C@H]2C(=O)NC(C)C)cc1 -25.5%, CC(C)c1ncc(Cl)c(C(=O)O)n1 16.6%, C=CCNC(=O)N1CC[C@@H](CC(=O)O)[C@@H](CC2=NCCc3ccc(C)cc32)C1 -15.8% [at 86.2 µM], COc1cccc(-c2nc(COc3ccccc3C#N)cs2)c1 -29%, Cc1ccc(NC(=O)c2ccoc2)cc1I -7.73%, COc1ccc(-n2cnc3cc(C(=O)NC4CCCC4)ccc32)cc1 -23.1%, CN(C(=O)CCc1c[nH]c2ccccc12)C1CCCC1 10.4%, O=C(COc1ccc2c(=O)c(-c3ccccc3)coc2c1)N1CCN(c2ccccn2)CC1 -1.74%, NC(Cc1ccccc1)(Cc1ccccc1)C(=O)O 5.7%, CCOc1ccccc1NC(=O)NC1CCCCCCC1 25.5%, CC(C)NC(=O)c1ccccc1NC(=O)C(Cl)Cl -10.1%, COCc1nnc(NC(=O)C2c3ccccc3C(=O)N(C3CCCC3)C23CCCC3)s1 (configuration not stated) -17.5%, O=C(CSc1nccn1Cc1ccc(Cl)cc1)NCc1ccccc1 -11.1%, O=C1CO[C@H](c2ccc(NS(=O)(=O)c3cccc(F)c3)cc2)[C@@H](CO)N1Cc1ccncc1 15.3%, O=C(Nc1ccc(-n2cccn2)cc1)C1CCN(Cc2ccsc2)CC1 23.1%, O=C1COc2ccc(-c3cncnc3)nc2CN1Cc1ccc(F)cc1 -30.4% [at 86.2 µM], CC1(c2cccnc2)N(Cc2ccccc2)C(=O)OC12CCN(C(=O)c1cccc(Cl)c1)CC2 (configuration not stated) -16%, CN(CC(=O)NCCN1CCOCC1)S(=O)(=O)c1ccc(F)cc1 18%, CCS(=O)(=O)N1CCC(NS(=O)(=O)c2ccsc2C(=O)OC)CC1 -5.24%, COc1ccc(CN2C[C@H](O)C[C@H]2c2nc(-c3ccc4c(c3)OCO4)no2)c(OC)c1OC -8.22%, Cc1cc(NC(=O)COc2c(CO)cc(F)cc2CO)ccc1Br -18.6%, CCc1c(C)sc(NC(=O)c2cccc(Br)c2)c1C#N -22.5%, O=Cc1cccc(-c2cc(F)cc(F)c2)c1 16.8% [at 230 µM], O=C(NCc1ccc(Cl)nc1)c1ccn2cncc2c1 -8620% [at 86.2 µM], COc1ccc(-c2c(C)oc3cc(OC(=O)c4ccc5c(c4)OCO5)ccc3c2=O)cc1 -15.3%, COc1ccc(NC(=O)C2CCCN(Cc3nc(-c4ccc(OC)c(OC)c4)no3)C2)cc1OC (configuration not stated) 13.9%, Cn1c(=O)c2c(nc(NCc3cccs3)n2Cc2ccc(F)cc2)n(C)c1=O 12.8%, COc1ccc2c(=O)c(Oc3cccc(C)c3)c(C(F)(F)F)oc2c1 -8.82%, O=C(c1ccc(Cl)cc1)N(Cc1ccco1)c1ccc(O)cc1 -4.06%, CCc1ccc(CN(C(=O)c2cc(=O)c3cc(C)cc(C)c3o2)C2CCS(=O)(=O)C2)cc1 (configuration not stated) -0.964%, CCS(=O)(=O)N1CC(=O)N(Cc2ccccc2Cl)C(C)(C(=O)NCc2ccccc2OC)C1 (configuration not stated) 19.1%, CC1CCN(c2nc3ccccc3nc2C(C#N)S(=O)(=O)c2cccc(Cl)c2)CC1 (configuration not stated) -18%, O=[N+]([O-])c1ccc(/C=N/OCc2cc(F)cc3cccnc23)cc1 16.7%, C=CCN(C)C(=O)[C@@H](C)C1CC[C@@]2(C)Cc3sc(Nc4c(Cl)cccc4Cl)nc3[C@@H](C)[C@@H]2[C@H]1O (some centres not stated) -26.3%, O=C(Cc1cccn1-c1ccccc1)N1CCOCC1 -6.08%, COc1ccc(N2CCN(C3CCCN(CC(=O)N(C)C(C)C)C3)CC2)cc1 (configuration not stated) -16.9%

Potency, active:
COc1ncccc1-c1cnc2[nH]cc(CC(=O)N(C)Cc3ccccc3)c2c1 28.2 µM, Cc1cccnc1C(=O)N[C@@H]1CN(c2ncccn2)C[C@H]1CO 20 µM, Cc1cccc(CN2CCc3nc(C(=O)Nc4ccc(Cl)cc4)oc3CC2)c1 31.6 µM, COc1ccc(OC2CN(Cc3cccn3C)C2)cc1 44.7 µM, COc1ccccc1C(=O)N1CCC2(CC1)CC(=O)c1ccccc1O2 31.6 µM, COc1cc(F)ccc1-c1ccnc2nc(C(C)C)nn12 28.2 µM, CN(C)CCN(C)c1ccc(-c2nc(-c3ccccc3F)no2)cn1 28.2 µM, CCOC(=O)C(C)Oc1cccn2c(=O)c(-c3cc(C)n(-c4cccc(F)c4)n3)c(C)nc12 (configuration not stated) 25.1 µM, CC(C)CNc1ccc2nnc(-c3ccccn3)n2n1 31.6 µM
